According to the supplement of paper PMC8047044:
Several values for one entry are separate records, joined by “and”; a condition that tells them apart may be missing. Equal entries are not always repeated. Structures can show the parent of a compound that is named as a salt.

Assays:
[1] = test system: Neuro-2a; assay: neurite formation score, plate-normalized to DMSO control mean 5.04 (score (0-8 scale)); higher = more or longer neurites; details: 1 µM
Experimental: (§1)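 Neuro-2a mouse neuroblastoma cells in PLL-coated 96-well plates were pre-treated for 1 h in DMEM(+) with each kinase inhibitor at 1 µM, then switched to serum-free DMEM(-) with inhibitor to induce neurite outgrowth and fixed about 2-3 h later. Three blinded observers scored neurite formation from 0 (no neurites) to 8 (long neurites on almost all cells).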

[2] = test system: Neuro-2a; assay: as above; details: 0.1 µM
Experimental: as §1, with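 “at 0.1” for “at 1”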

SMILES | neurite formation score [1] | neurite formation score [2]
O=C(Cc1ccc(-c2ccc(OCCN3CCOCC3)cc2)cn1)NCc1ccccc1 | -0.529 | -0.243
COc1cc2ncnc(Sc3nnc(C)s3)c2cc1OC | 4.96 | 4.25
Cc1cc(CN2CCN(c3c(Br)cnc4nc(-c5ccc(N6CCN(C)CC6)cc5)[nH]c34)CC2)no1 | 4.47 | 4.76
Cc1ccc(Nc2nccc(N(C)c3ccc4c(C)n(C)nc4c3)n2)cc1S(N)(=O)=O [Pazopanib Hydrochloride] | 3.57 | 4.88
O=C1NC(=NCc2cccs2)S/C1=C\c1ccc2ncccc2c1 | 5.63 | 4.25
CCCCCCCCCCCCCCCCCCOP(=O)([O-])OC1CC[N+](C)(C)CC1 [Perifosine] | 4.57 | 4.88
NC(=O)c1ccc2nc(-c3ccc(Oc4ccc(Cl)cc4)cc3)[nH]c2c1 | 4.63 | 5.25
COc1cc(N2CCC(N3CCN(C)CC3)CC2)ccc1Nc1ncc(Cl)c(Nc2ccccc2S(=O)(=O)C(C)C)n1 | 2.24 | 5.54
CCn1nnc2c(N3CCOCC3)nc(-c3ccc(NC(=O)Nc4ccc(C(=O)N5CCN(C)CC5)cc4)cc3)nc21 | 3.14 | 4.76
COc1cc2c(c(OC)c1OC)-c1c(cc3c(c1OC)OCO3)CC(C)C(C)C2 (stereo not given) [Schizandrin B] | 4.88 | 5.08
O=c1cc(N2CCOCC2)oc2c1ccc1ccccc12 | 4.8 | 4.42
O=c1cc(CN2CCOCC2)occ1OCCCCCSc1ccnc2cc(C(F)(F)F)ccc12 | 4.21 | 5.75
COc1cc2ncnc(Nc3ccc(F)c(Cl)c3)c2cc1OCCCN1CCOCC1 [Gefitinib (ZD1839)] | 4.24 | 4.88
O=C(Nc1cc(C(F)(F)F)cc(C(F)(F)F)c1)c1cc(Cl)ccc1O | 2.8 | 4.76
CCCCCCCCCCCCCCCc1cccc(O)c1C(=O)O [Anacardic acid] | 4.02 | 4.92
O=C(NOC[C@H](O)CO)c1ccc(F)c(F)c1Nc1ccc(I)cc1F | 4.91 | 4.71
CS(=O)(=O)CCNCc1ccc(-c2ccc3ncnc(Nc4ccc(OCc5cccc(F)c5)c(Cl)c4)c3c2)o1 [Lapatinib] | 4.24 | 4.88
CNC(=O)c1cc(Oc2ccc(NC(=O)c3cccc(C(F)(F)F)c3)cc2)ccn1 | 3.57 | 5.54

SMILES | neurite formation score [1] | neurite formation score [2]
Cc1cc(O)c2c(c1)C(=O)c1cccc(O)c1C2=O [Chrysophanol] | 4.8 | 4.76
CCCCCCCCCCCCCCCCCC(=O)OC[C@H](CO)OC(=O)CCCCCCCCCCCCCCCCC [1,2-Distearoyl-sn-glycerol] | 4.54 | 5.42
C1=N/C2=N/c3ccc(OCCN4CCCC4)c(c3)COC/C=C/COCc3cccc(c3)C(=C1)N2 [Pacritinib] | 2.29 | 4.92
Cc1c(NC(=O)OC[C@@H]2COCCN2)cn2ncnc(Nc3ccc4c(cnn4Cc4cccc(F)c4)c3)c12 | 2.91 | 3.71
N=C(N)NC(=N)NCCc1ccccc1 [Phenformin HCl] | 4.8 | 4.76
O=c1c(-c2ccc(O)cc2)coc2cc(O)cc(O)c12 [Genistein] | 4.57 | 3.38
Cc1ccc2c(Nc3ccc(Cl)cc3)nccc2c1Nc1ncccc1-c1ncnc2nc[nH]c12 [B-Raf inhibitor 1] | 2.47 | 4.76
CN(c1ncccc1CNc1nc(Nc2ccc3c(c2)CC(=O)N3)ncc1C(F)(F)F)S(C)(=O)=O | 1.57 and 4.24 | 3.54 and 4.88
CC1(C)CNc2cc(NC(=O)c3cccnc3NCc3ccncc3)ccc21 [Motesanib Diphosphate (AMG-706)] | 4.36 | 4.92
C=CC(=O)Nc1cc(Nc2nccc(-c3cn(C)c4ccccc34)n2)c(OC)cc1N(C)CCN(C)C | 5.14 | 3.76
Nc1nc(Nc2ccc3c(c2)CCC(N2CCCC2)CC3)nn1-c1cc2c(nn1)-c1ccccc1CCC2 (stereo not given) | 4.24 | 4.54
Cn1cc(-c2ccc3nnc(C(F)(F)c4ccc5ncccc5c4)n3n2)cn1 | 4.02 | 4.25
CN(C)S(=O)(=O)c1ccc2c(c1)/C(=C/c1cc3c([nH]1)CCCC3)C(=O)N2 | 4.54 | 4.75
CN(C)C1CCN(C(=O)c2ccc(NC(=O)Nc3ccc(-c4nc(N5CCOCC5)nc(N5CCOCC5)n4)cc3)cc2)CC1 | 4.14 | 3.09
O=C(/C=C/c1ccc(O)c(O)c1)c1ccc(O)cc1O [Butein] | 5.24 | 4.38
CCN(CC)CCNC(=O)c1c(C)[nH]c(/C=C2\C(=O)Nc3ccc(F)cc32)c1C [Sunitinib malate] | 5.57 | 5.21
COc1cc(Nc2nc3ccccc3nc2NS(=O)(=O)c2ccc(NC(=O)c3ccc(C)c(OC)c3)cc2)cc(OC)c1 | 4.57 | 4.21
